The list is not random: actives were taken first. Their share in the collection is about 3.1%.
TWEAK Fn14 block = TWEAK-Fn14 signaling inhibition. TWEAK-stimulated Fn14 reporter cells, luciferase luminescence, 8 h. inhibition, % at 10 µM. 360,000 compounds, 2% hits. AID 1159606; in the data active means inhibition above about 50%
LGR2 antag = Drosophila LGR2 receptor signaling inhibition | 380,000 compounds, 0.35% hits | HEK293 LGR2, CRE-luciferase, bursicon-stimulated, 4 h | AID 720647 | inhibition, % at 9.99 µM;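 active means drop in luminescence signal, shown as inhibition above about 50% in the replicate tests, limit read from the data, passing the limit was not always enough; inconclusive means probably only some replicates passing the limit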;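 further: agonist challenge used bursicon conditioned medium at about half maximal strength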
EBV LMP1 NFkB = Epstein-Barr LMP1 NF-kappaB reporter inhibition; LMP1-induced NF-kappaB luciferase reporter cells, luminescence; inhibition, % at 12.5 µM; 350,000 compounds, 0.69% hits; AID 504558; in the data active means inhibition above about 41%; inconclusive means no clear call, values can overlap the other calls;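 further: 0% = neutral control wells and 100% = reference inhibitor control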
PAX8 inh HTS = lowers PAX8-driven luciferase in RMG-I cells | RMG-I TPO-luciferase reporter, SteadyGlo, 24 h | inhibition, % at 12.6 µM | 360,000 compounds, 1.2% hits;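 active means mean replicate inhibition at least 60% with every replicate also reaching 60%; inconclusive means only one of the two criteria is met; inactive means mean below 60% and not all replicates reaching 60%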;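 further: luciferase light reporting Pax8 driven TPO promoter activity; plate controls were median of neutral control wells for no effect and mitoxantrone controls for full effect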
EWS-Fli inh = inhibitors of EWS/Fli oncoprotein transcriptional activity | A673 NR0B1-luciferase reporter, viability-normalised | inhibition, % at 12.6 µM | 350,000 compounds, 0.67% hits | AID 651661;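 active means mean inhibition of at least 50% after viability correction, with every replicate also passing that limit; inconclusive means mean reaches 50% but only one of two replicates passes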;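 further: firefly luciferase signal divided by Alamar Blue viability fluorescence both relative to DMSO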
TROY NFkB inh = TROY signaling inhibition | Q293 LMP1-TROYcd NF-kB luciferase reporter, 4 h | inhibition, % at 10 µM | 360,000 compounds, 0.98% hits | AID 1347056;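 active means compounds whose plate-normalised and pattern-corrected inhibition of the luciferase reporter signal at the single screening dose is 50% or more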
The depositor's hits bear a star; ? = inconclusive; . = no result given; ! = not active in a repeat.

SMILES	TWEAK Fn14 block	LGR2 antag	EBV LMP1 NFkB	PAX8 inh HTS	EWS-Fli inh	TROY NFkB inh
CCc1ccc([C@@H]2CC=C(C(=O)O)[C@H](c3ccc(C(C)(C)C)cc3)N2S(=O)(=O)c2ccc(C)cc2)cc1	84.2*	9.7	-8.0	16.3	-19.8	83.7*
COc1ccc(CN([C@H](CO)CC(C)C)S(=O)(=O)N(Cc2ccccc2)[C@H](CO)CC(C)C)cc1	22.1	?	2.8	57.2	9.0	24.7
S=C(Nc1ccc(N2CCOCC2)cc1)Nc1ccc2snnc2c1	72.9*	-26.3	-7.8	-10.6	-8.9	75.8*
C[C@H](CO)N1C[C@H](C)[C@H](CN(C)Cc2ccc(C(F)(F)F)cc2)Oc2ccc(NC(=O)CCC(F)(F)F)cc2C1=O	.	2.4	.	2.0	19.6	.
Cc1ccc(S(=O)(=O)N(CC(=O)N=Nc2c(O)[nH]c3ccccc23)c2cccc(C)c2)cc1	52.0*	20.6	-0.8	16.1	.	33.3
CNC(=O)C[C@@H]1CC[C@@H]2[C@H](COc3ccc(NC(=O)Nc4ccc(Cl)cc4)cc3C(=O)N2C)O1	.	4.7	.	8.9	-9.4	.
Fc1ccc(-n2nnc(-c3cnc4ccccc4c3)n2)cc1	93.8*	79.3*	?	-40.3	46.6	73.0*
COc1ccccc1C#Cc1ccc([C@H]2[C@H](C#N)N(C(=O)C3CCC3)[C@H]2CO)cc1	.	41.9	.	106.3*	-6.4	.
COC(=O)c1ccccc1OCCCOc1ccc(C=O)cc1OC	53.2*	-14.0	-28.2	.	.	33.7
Cc1ccc(-c2nc(-c3ccncc3)no2)cc1Cl	-9.8	-65.8	-30.1	-151.0	-51.3	-39.0
O=C(COc1ccc2ccccc2c1)NCCNC(=O)COc1ccc2ccccc2c1	-13.3	.	53.7*	.	.	-4.4
O=C1CC(c2cccs2)Cc2nc(NC(=O)C3CC3)ncc21 (stereo not drawn)	-2.8	-6.2	45.3*	-24.5	-9.9	4.6
COc1ccc(C)cc1Nc1nc(N)c2ccccc2n1	-15.9	-7.0	-1.8	31.4	-22.2	-42.0
c1ccc(-c2csc3ncnc(NCc4ccccn4)c23)cc1	64.9*	.	19.4	29.9	6.6	-13.5
C[C@@H]1CCCCO[C@@H](CN(C)Cc2ccc(Cl)c(Cl)c2)[C@H](C)CN([C@@H](C)CO)C(=O)c2cc(NC(=O)Nc3ccc(F)cc3)ccc2O1	.	18.7	.	67.3*	9.5	.
CCN=c1scc(-c2ccc(F)cc2)n1/N=C/c1ccccn1	24.2	-38.9	-19.7	-174.6	-66.7	-20.7
O=C(C[C@H]1CC[C@H]2[C@@H](COC[C@H](O)CN2Cc2cccc(C(F)(F)F)c2)O1)NCc1ccc(F)cc1	.	2.4	.	-4.7	15.1	.
N/C(=N\OC(=O)c1cccc2ccccc12)c1ccccn1	32.1	48.2	-16.7	-15.7	-33.6	0.0
CC(CCCC(C)(C)O)NC(=O)c1cc(COc2ccc3ncccc3c2)on1 (stereo not drawn)	22.6	-2.5	10.2	30.4	11.0	16.8
C[C@H]1CN([C@@H](C)CO)C(=O)c2cc(C#Cc3ccc(F)cc3)cnc2O[C@@H]1CN(C)Cc1ccccn1	.	3.4	.	.	-8.0	.
O=C(CSCC(=O)N1CCN(c2ccccc2)CC1)Nc1nc(-c2ccc(Cl)s2)cs1	72.0*	5.3	1.6	11.4	-7.1	30.5
O=C(Nc1ccccc1)C1C2CCC3C(CCC21)C3(Cl)Cl (stereo not drawn)	8.6	.	-4.3	.	.	38.5
COC(=O)c1c(NC(=O)C(Cl)Cl)sc2c1C(C(=O)OC)CC2 (stereo not drawn)	20.7	11.0	-26.9	63.7*	37.9	6.7
CO[C@H]1CN(C)C(=O)c2cc(NS(=O)(=O)c3ccc(C)cc3)ccc2OC[C@@H](C)N(C)C[C@@H]1C	.	10.0	.	.	-12.4	.
COc1ccc(N=C2S/C(=C\c3ccc(N4CCOCC4)o3)C(=O)N2CCc2c[nH]c3ccccc23)cc1	96.5*	.	15.7	.	.	15.6
SMILES	TWEAK Fn14 block	LGR2 antag	EBV LMP1 NFkB	PAX8 inh HTS	EWS-Fli inh	TROY NFkB inh
CCCOc1ccc(/C=N/Nc2cc(N3CCOCC3)ncn2)c(O)c1	-12.2	8.7	1.7	54.2	14.5	38.7
C[C@@H](C(=O)N[C@@H](Cc1c[nH]c2ccccc12)C(=O)O)n1nnc2ccccc2c1=O	71.8*	-10.9	0.4	15.4	15.4	-6.3
COc1ccccc1NS(=O)(=O)c1ccc(-c2cnc(C3CC3)o2)cc1	-0.6	-24.9	9.1	41.3	.	28.1
O=C(NC(=S)Nc1cc(-c2nc3ccccc3[nH]2)ccc1Cl)c1ccc2c(c1)OCO2	87.0*	-75.1	10.7	-93.1	.	53.3*
Cc1ccc(Nc2nc(CSc3nnnn3-c3ccccc3)cs2)cc1	58.2*	.	-3.5	3.1	.	37.9
O=C(Nc1ccc2c(c1)[C@@H]1C[C@@H](CC(=O)N3CCOCC3)O[C@H](CO)[C@@H]1O2)C1CCOCC1	.	7.1	.	-11.2	5.2	.
O=C1C=CC(=Nc2ccc3c(c2)Cc2cc(F)ccc2-3)O1	56.3*	.	-10.8	-23.0	-24.9	10.8
COC(=O)C1=C(C)N(Cc2cccc(C(F)(F)F)c2)C(=NCc2ccc(C(F)(F)F)cc2)NC1c1cccc(F)c1 (stereo not drawn)	.	.	.	73.8*	48.7	.
C=CCNC(=O)[C@H]1[C@@H]2C(=O)O[C@@H](c3ccccc3)[C@@H](c3ccccc3)N2[C@@H](c2ccc(O)cc2)[C@]12C(=O)N(C(=O)OCCOC)c1ccc(C#CCC(C(=O)OC)C(=O)OC)cc12	.	.	.	-0.8	-15.7	.
O=C(NC(=S)N1CCN(c2ccccn2)CC1)c1ccco1	-35.5	3.2	53.7*	-4.1	3.8	3.1
Cc1ccc(S(=O)(=O)N2[C@@H](c3ccc(Br)cc3)C(C(=O)O)=CC[C@H]2c2ccc(C(C)C)cc2)cc1	20.6	-3.6	3.2	10.4	-0.6	69.8*
CN(C)C(=O)C[C@H]1C[C@H]2c3cc(NC(=O)Nc4ccc(F)cc4)ccc3O[C@H]2[C@@H](CO)O1	.	10.7	.	14.9	-0.9	.
Nn1c(SCC(=O)Nc2ccc3c(c2)OCCO3)nnc1-c1ccccn1	77.4*	3.8	5.8	.	.	6.9
O=S(=O)(Nc1cccc(-c2cn3cccnc3n2)c1)c1ccc(F)cc1	20.2	3.6	0.3	77.1*	-20.5	6.0
O=C(Cc1ccncc1)Nc1ccc2c(c1)[C@H]1C[C@H](CC(=O)N3CCCCC3)O[C@@H](CO)[C@H]1O2	.	5.1	.	-2.3	8.9	.
C[C@@H]1CN([C@@H](C)CO)C(=O)c2cccc(NC(=O)Nc3ccc(C(F)(F)F)cc3)c2O[C@@H]1CN(C)C(=O)Nc1cccc2ccccc12	.	67.3*	.	.	2.2	.
C[C@H](CO)N1C[C@H](C)[C@H](CN(C)C(=O)Nc2cccc3ccccc23)Oc2ccc(NC(=O)C3CCCCC3)cc2CC1=O	.	23.3	.	.	-11.6	.
C1=C(CCNc2ncnc3c2[nH]c2ccccc23)CCCC1	69.2*	.	32.0	-12.6	-2.2	39.6
CC(C)Cn1c(N)c(C(=O)CSc2ccc3c(c2)OCCO3)c(=O)n(C)c1=O	68.5*	.	39.0	.	.	50.0
